In PubChem BioAssay:
“And” between values parts separate entries of the source, which are not always exact repeats. Identical values can stand only once. The source made the active and inactive calls. No rule for the calls is given here.

Assays:
[1] = kinase inhibitors against Plasmodium liver-stage infection, cell-based, known kinase inhibitor set, luminescence, hepatoma host viability (AID 624392); details: Plasmodium liver stage in hepatoma cells, luciferase luminescence, concentration not given here; liver cell % of control: measured here: host liver cell viability; parasite % of control: stronger effect = lower value;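 also: infected cells incubated roughly two days before readout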
[2] = modulators of glucocorticoid suppression of NF-kB, cell-based, luciferase, IL-1B stimulus, dexamethasone (AID 624486); details: NF-kB luciferase reporter, IL-1B + dexamethasone, luminescence; percent of negative control (+Dex): actives lie on both sides, concentration not given here; z-score: measured here: IL-1B alone, no Dex;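 as to percent of negative control (+Dex): 100% = mean signal of vehicle control wells on the plate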
[3] = target: Cellular tumor antigen p53 (Homo sapiens) (UniProt P04637); test: kinase inhibitors altering GFP-p53 stability in HPV16-positive cells, imaging, known kinase inhibitor set, EGFP/DsRed ratio (AID 1053116); details: stronger effect = higher value; EGFP object count: measured here: GFP-p53 positive objects count;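 also: cells exposed to compounds for 24 h at 37 °C before reading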
[4] = IRF3 reporter activation in THP-1 macrophages, cell-based, PMA-stimulated THP-1, luminescence (AID 1053176); details: PMA-differentiated THP-1, IRF3 reporter luminescence; stronger effect = higher value

Cellular tumor antigen p53 (Homo sapiens), sequence (P04637 whole entry, looked up): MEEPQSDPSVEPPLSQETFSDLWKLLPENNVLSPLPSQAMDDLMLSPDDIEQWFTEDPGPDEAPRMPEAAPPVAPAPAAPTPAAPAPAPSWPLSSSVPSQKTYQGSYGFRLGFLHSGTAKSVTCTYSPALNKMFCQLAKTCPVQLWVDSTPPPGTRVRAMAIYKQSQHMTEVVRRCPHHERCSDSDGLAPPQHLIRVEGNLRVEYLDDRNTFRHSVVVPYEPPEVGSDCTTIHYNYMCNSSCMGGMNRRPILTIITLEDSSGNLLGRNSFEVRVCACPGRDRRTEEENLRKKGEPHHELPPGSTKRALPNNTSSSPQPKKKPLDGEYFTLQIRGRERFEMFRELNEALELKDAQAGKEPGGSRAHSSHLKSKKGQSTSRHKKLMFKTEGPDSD

Compound | liver cell % of control [1] | parasite % of control [1] | percent of negative control (+Dex) [2] | z-score [2] | EGFP object count [3] | EGFP/DsRed ratio [3] | fraction signal [4]
O=C1NC(=NCc2ccccn2)SC1=Cc1ccc2ncccc2c1 | 105% | 37.5% (inactive) | 94% (inactive) | 0.165 | 6.5 | 0.264 (inactive) | 0.01 (inactive)
O=c1[nH]c2nc(NC3CCOCC3)ncc2cc1Oc1ccc(F)cc1F | 94.5% | 56.1% (inactive) | 104% (inactive) | 0.61 | 2 | 0.08 (inactive) | -0.003 (inactive)
CSc1c(C2=C(c3cn(C)c4ccccc34)C(=O)NC2=O)c2ccccc2n1C | 96.3% | 78.1% (inactive) | 110% (inactive) | 0.45 | 21 | 0.217 (inactive) | 0.0015 (inactive)
O=C1NC(=NCCc2ccccn2)SC1=Cc1ccc2ncccc2c1 | 170% | 32.1% (inactive) | 92.5% (inactive) | 0.025 | 5.5 | 0.134 (inactive) | 0.0055 (inactive)
Cn1c(=O)c(Oc2ccc(F)cc2F)cc2cnc(NC3CCS(=O)(=O)CC3)nc21 | 106% | 43.3% (inactive) | 97.5% (inactive) | 0.51 | 5 | 0.324 (inactive) | 0.001 (inactive)
Nc1c(C(=O)c2cccc(C#CCN3CCOCC3)c2)cnn1-c1ccc(F)cc1 | 159% | 75.7% (inactive) | 120% (inactive) | 1.29 | 2.5 | 0.12 (inactive) | 0.0055 (inactive)
COCC(N=C1NC(=O)C(=Cc2ccc3ncccc3c2)S1)c1ccccc1 (stereo not given) | 98.8% | 49.5% (inactive) | 98% (inactive) | 0.145 | 6.5 | 0.249 (inactive) | -0.005 (inactive)
O=C1NC(=NCCc2ccccc2Cl)SC1=Cc1ccc2ncccc2c1 | 121% | 44.8% (inactive) | 90% (inactive) | 0 | 4.5 | 0.105 (inactive) | -0.003 (inactive)
Cn1cc(C2=C(c3ccsc3)C(=O)NC2=O)c2ccccc21 | 108% | 30% (inactive) | 92.5% (inactive) | -0.045 | 3.5 | 0.27 (inactive) | -0.0155 (inactive)
CC(=O)NC(Cc1ccc(OP(=O)(O)O)cc1)C(=O)NC1CCC(=O)N2CCCC(C(=O)NCc3ccccc3)N2C1=O (stereo not given) | 105% | 55% (inactive) | 102% (inactive) | 0.685 | 1.5 | 0.0487 (inactive) | -0.0115 (inactive)
O=C1OC(=O)C(c2c[nH]c3ccccc23)=C1c1c[nH]c2ccccc12 | 99.6% | 48.8% (inactive) | 95% (inactive) | 1 | 3.5 | 0.0625 (inactive) | -0.018 (inactive)
Nc1c(C(=O)c2cccc(-c3ccncc3)c2)cnn1-c1ccc(F)cc1 | 101% | 36.5% (inactive) | 95.5% (inactive) | 0.895 | 2 | 0.219 (inactive) | -0.003 (inactive)
COc1cccc(C2=C(c3cn(C)c4ccc(Cl)cc34)C(=O)NC2=O)c1 | 197% | 11.6% (inactive) | 139% (inactive) | 0.245 | 13.5 | 0.277 (inactive) | -0.0075 (inactive)
Cn1c(-c2ccncc2)c(-c2ccc(F)cc2)c2ncccc21 | 100% | 44.7% (inactive) | 104% (inactive) | 1.04 | 3 | 0.0799 (inactive) | -0.0005 (inactive)
Cn1cc(C2=C(Oc3ccccc3)C(=O)NC2=O)c2ccccc21 | 109% | 43% (inactive) | 102% (inactive) | 0.18 | 41 | 0.339 (inactive) | -0.0005 (inactive)
Cn1c(=O)c(Cc2ccccc2F)cc2cnc(NC3CCOCC3)nc21 | 106% | 64.6% (inactive) | 107% (inactive) | 0.55 | 2.5 | 0.0998 (inactive) | 0.0035 (inactive)
CN1CC2Cc3c(C4=C(c5cn(C)c6ccccc56)C(=O)NC4=O)c4ccccc4n3CC2C1 (stereo not given) | 79.3% and 90.1% | 36.7% (inactive) and 27% (inactive) | 98.5% (inactive) | -0.62 and -0.215 | 2.5 and 3.5 | 0.0121 (inactive) and 0.0134 (inactive) | -0.005 (inactive) and -0.0135 (inactive)
Nc1c(C(=O)c2ccc(-c3cccnc3)cc2)cnn1-c1ccc(F)cc1 | 93.2% | 36.7% (inactive) | 112% (inactive) | 0.835 | 5.5 | 0.226 (inactive) | -0.0025 (inactive)
N#CCn1c(=O)c(Oc2ccc(F)cc2F)cc2cnc(NC3CCOCC3)nc21 | 96.2% | 58.4% (inactive) | 97% (inactive) | -0.11 | 2.5 | 0.064 (inactive) | -0.007 (inactive)
O=C1NC(=NCCc2cccc(Cl)c2)SC1=Cc1ccc2ncccc2c1 | 131% | 170% (inactive) | 89.5% (inactive) | -0.11 | 15 | 0.216 (inactive) | -0.0025 (inactive)
